# MITF TRPM1 HTS – increases MITF-driven TRPM1 promoter luciferase signal. AID 588334. activation, % at 12.5 µM. SK-MEL-5 TRPM1-promoter luciferase, 24 h; % of positive control, neutral wells = 0. 0.75% of 300,000 active;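 active = mean activation of at least 80% with every replicate also reaching 80%; inconclusive = mean reaches 80% but some replicate falls short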
# PfHsp90 yeast 2 – growth inhibition of yeast expressing Plasmodium Hsp90; 0.32% of 310,000 active; inhibition, % at 9.4 µM; S. cerevisiae expressing PfHsp90, BacTiter-Glo ATP, 48 h; yeast lacking PDR1 and PDR3 efflux regulators;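 active = every replicate shows inhibition above about 80%, whatever the replicate mean, limit read from the data; inconclusive = mean inhibition reaches the set limit but some replicate falls short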
# esBAF inh – SWI/SNF esBAF complex inhibition. mouse ES cells, Bmi1-luciferase knock-in reporter, 24 h; 100% = twice the neutral-well signal. reporter increase, % at 12.5 µM. 2% of 350,000 active. AID 602393; in the data active = activation above about 40%; inconclusive = no clear call, values can overlap the other calls;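 also: a rise in the Bmi1 reporter signal indicates esBAF inhibition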
# N-glyco inh – N-linked glycosylation inhibition | AID 588692 | 0.23% of 360,000 active | D54 ERlucT glycosylation luciferase reporter, 24 h; percent of 100 nM tunicamycin response | reporter increase, % at 12.5 µM;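 active = mean luciferase reporter signal, scaled so untreated is 0 and the glycosylation-blocking control 100, at or above a set limit in every replicate; inconclusive = mean reaches the limit but not every replicate does; inactive = mean below the limit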;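 also: luciferase carries N-glycosylation sites so blocking glycosylation raises the light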
# Wnt bcat act – Wnt/beta-catenin pathway activation; AID 743398; 1.2% of 300,000 active; Wnt/beta-catenin reporter cell assay, activator, plate reader; activation, % at 9.35 µM; in the data active = activation above about 30%, passing the limit was not always enough; inconclusive = no clear call, values can overlap the other calls
# Vif imaging – blocks HIV Vif function | AID 602346 | 0.35% of 340,000 active | inhibition, % at 7.49 µM | HEK293T cells, Vif self-association by quenched fluorescence, imaging, 24 h; in the data active = inhibition above about 50%, passing the limit was not always enough; inconclusive = no clear call, values can overlap the other calls; inactive = below about 31%
# esBAF Ring1 qPCR – confirmation of esBAF inhibitors: Ring1 de-repression in mouse ESCs | shares compounds with esBAF inh | mouse ESC E14, Ring1 mRNA RT-qPCR fold change | fold change at 33 µM | 550 tested, under 10 active;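 active = Ring1 gene expression raised more than 2-fold over untreated cells in both replicates at either tested dose; inconclusive = only one replicate above 2-fold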;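 also: Ring1 transcript normalised to actin housekeeping signal by TaqMan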
# Fgf4 repress – confirmation of esBAF inhibitors: Fgf4 repression in mouse ESCs. mouse ESC E14, Fgf4 mRNA qPCR fold change; active compounds read low. 4% of 550 active. AID 743177. shares compounds with esBAF inh. Fgf4 expression fold change at 33 µM;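 active = Fgf4 expression under 0.8 fold of control in both repeat measurements at one or both tested doses; inconclusive = under 0.8 fold in just a single repeat measurement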;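 also: Fgf4 transcript normalised to actin in duplex TaqMan qPCR; cells exposed to compound for 24 h before lysis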
# Bmi1 derepress – confirmation of esBAF inhibitors: Bmi1 de-repression in mouse ESCs. mouse ESE14 ES cells, Bmi1 mRNA qPCR fold; active compounds read high. fold change at 33 µM. AID 743180. shares compounds with esBAF inh. 550 tested, under 10 active;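 active = Bmi1 expression fold change above 6 at either tested concentration, seen in replicate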;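 also: higher fold means more Bmi1 de-repression and stronger esBAF inhibition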
# A549 tox SP – kills or reduces viability of A549 cells; AID 743188; 550 tested, under 10 active; shares compounds with esBAF inh; cell viability change % (negative = cytotoxic), % at 25 µM, hits read low; A549 cytotoxicity, plate reader; call rule not given here
# HepG2 tox SP – HepG2 cell cytotoxicity at single point. activity change, negative = inhibition, % at 25 µM. plate reader; active compounds read low. shares compounds with esBAF inh. 4% of 550 active; in the data active = activity change below about -50%
# HEK293 tox SP – kills or reduces viability of HEK293 cells; 3% of 550 active; activity change, negative = inhibition, % at 25 µM, hits read low; AID 743190; shares compounds with esBAF inh; HEK293 cytotoxicity, plate reader; in the data active = activity change below about -38%, passing the limit was not always enough
# A number is an active result; 0 = inactive; ? = inconclusive; - = not tested or not shown. Only some compounds are listed: those with a hit (about 3% of all), similar ones and a draw of the others.
SMILES,MITF TRPM1 HTS,PfHsp90 yeast 2,esBAF inh,N-glyco inh,Wnt bcat act,Vif imaging,others
O=C(O)c1cccc(NCc2cccnc2)c1,0,0,0,0,-,0,
CC(C)(C)CNC(CO)C12CC3CC(CC(C3)C1)C2 (stereo unspecified),0,0,0,0,-,-,
CCOC(=O)/C=C/C(=O)Nc1cccc([N+](=O)[O-])c1,0,98.4,-,0,-,0,
COCC(=O)Nc1ccc2c(c1)OCO2,0,0,-,0,0,0,
Cc1cccc(C)c1OCc1cc(C(=O)N2CCC(C3CCCCC3)C2)no1 (stereo unspecified),0,0,55.8,0,0,0,esBAF Ring1 qPCR=0;Fgf4 repress=0;Bmi1 derepress=0;A549 tox SP=0;HepG2 tox SP=0;HEK293 tox SP=0
C[C@H]1CN([C@@H](C)CO)C(=O)c2cc(-c3cccc(C#N)c3)cnc2O[C@H]1CN(C)Cc1cccnc1,-,-,0,-,-,-,
COc1cccc(Nc2cc(C)c3ccccc3n2)c1,0,0,66,0,0,0,esBAF Ring1 qPCR=0;Fgf4 repress=0;Bmi1 derepress=0;A549 tox SP=0;HepG2 tox SP=0;HEK293 tox SP=0
Cc1c(C(=O)NCc2ccccn2)oc2c(Cl)cccc12,0,0,0,0,0,0,
COc1ccccc1NS(=O)(=O)c1ccc(C)c(C(=O)Nc2cc(C)on2)c1,0,0,0,0,0,0,
O=C1N[C@@H](Cc2c[nH]c3ccccc23)COC(=O)[C@H](Cc2ccc(F)cc2)C/C=C\C[C@H]1CC(=O)N(CCO)Cc1ccccc1,0,0,0,0,0,0,
CC(C)(C)OC(=O)N/N=C\C=C\c1ccc2c(c1)OCO2,119.0,0,-,0,55.5,0,
COc1ccc(C2C(C#N)=C(N)Oc3cc(O)ccc32)cc1OC (stereo unspecified),0,0,0,0,-,0,
CSC(=S)N/N=C/c1ccc(N(C)C)cc1,0,0,-,0,0,0,
CCC(C)c1ccc(NC(=O)C2CC2)cc1 (stereo unspecified),0,0,74,0,0,-,esBAF Ring1 qPCR=0;Fgf4 repress=0;Bmi1 derepress=0;A549 tox SP=0;HepG2 tox SP=0;HEK293 tox SP=0
Cc1ccc(NC(=O)Nc2ccc(F)c(Cl)c2)cc1,0,0,64,0,47,0,esBAF Ring1 qPCR=0;Fgf4 repress=0;Bmi1 derepress=0;A549 tox SP=0;HepG2 tox SP=0;HEK293 tox SP=0
COc1ccc(Cc2nc(-c3cccc(C)c3)no2)cc1,0,0,58,0,0,0,esBAF Ring1 qPCR=0;Fgf4 repress=0;Bmi1 derepress=0;A549 tox SP=0;HepG2 tox SP=0;HEK293 tox SP=0
O=C(CCCc1ccccn1)c1ccc(-c2ccccc2)cc1,?,-,55,0,0,0,esBAF Ring1 qPCR=0;Fgf4 repress=?;Bmi1 derepress=0;A549 tox SP=0;HepG2 tox SP=0;HEK293 tox SP=0
O=C(Nc1ccc2c(c1)N(S(=O)(=O)c1cccs1)CCC2)c1c(F)cccc1F,0,-,0,0,0,-,
COc1ccccc1CNC(=O)C1CSC2(C)CCC(=O)N12 (stereo unspecified),0,0,0,0,0,0,
Cc1ccc(Cc2ccc(C(=O)NNC(N)=S)o2)cc1,0,0,0,0,0,0,
CCN(C(=O)CN1C(=O)S/C(=C\C=C\c2ccccc2)C1=O)C1CCS(=O)(=O)C1 (stereo unspecified),0,0,55,0,0,0,esBAF Ring1 qPCR=0;Fgf4 repress=?;Bmi1 derepress=0;A549 tox SP=0;HepG2 tox SP=0;HEK293 tox SP=0
c1ccc(Nc2cccc(Nc3ccccc3)n2)cc1,0,0,59,0,-,-,esBAF Ring1 qPCR=0;Fgf4 repress=?;Bmi1 derepress=0;A549 tox SP=0;HepG2 tox SP=0;HEK293 tox SP=0
Cc1cs/c(=N/C(=S)Nc2ccccc2)n1C,102.0,0,-,0,0,0,
CCN(CC(=O)NC(=O)NCc1ccco1)Cc1nc2ccccc2c(=O)[nH]1,0,0,-,0,-,0,
Cc1ccc(NC(=O)c2ccnc(C(C)(C)C)c2)cc1,-,-,71,0,0,0,esBAF Ring1 qPCR=0;Fgf4 repress=0;Bmi1 derepress=0;A549 tox SP=0;HepG2 tox SP=0;HEK293 tox SP=0
SMILES,MITF TRPM1 HTS,PfHsp90 yeast 2,esBAF inh,N-glyco inh,Wnt bcat act,Vif imaging,others
Cc1ccc(Nc2ncnc3sc(C)c(C)c23)cc1,0,0,59,0,-,0,esBAF Ring1 qPCR=0;Fgf4 repress=0;Bmi1 derepress=0;A549 tox SP=0;HepG2 tox SP=0;HEK293 tox SP=0
Cc1[nH]n(-c2ccccc2)c(=O)c1/C=C1\C=NN=C1c1ccccc1,-,0,-,0,0,0,
COc1cc(OC)c(/C=C2\C(=O)Nc3ccccc32)c(OC)c1,-,-,-,-,0,-,
NC(=O)c1cc(Cl)ccc1OCC(=O)Nc1ccc2c(c1)OCO2,0,0,0,0,68,0,
CN(C)C(=O)c1cccc(-c2cnc3c(NC=O)cc(-c4ccccc4N(C)C)cn23)c1,-,-,0,0,0,?,
COc1ccc(Cn2nnc(C(=O)Nc3ccc4c(c3)OCCO4)c2N)cc1Br,0,0,0,0,0,0,
Cc1sc(NC(=O)c2cccs2)nc1-c1ccccc1,-,-,64,0,47,0,esBAF Ring1 qPCR=2.5;Fgf4 repress=0;Bmi1 derepress=0;A549 tox SP=0;HepG2 tox SP=0;HEK293 tox SP=0
COC(=O)c1ccc(-c2noc(CN3C[C@H]4CC[C@H]3C4)n2)cc1,0,0,0,0,0,0,
CCc1ccc(C(=O)COC(=O)c2cccs2)cc1,?,0,0,0,61.7,-,
CC(C)CN(C(=O)CN(C)C(=O)Cc1ccccc1Cl)c1c(N)n(CC(C)C)c(=O)[nH]c1=O,0,0,0,0,0,0,
COc1cccc2nc3cc(C)c(C)cc3nc12,0,0,0,0,33.9,0,
CN(Cc1ccccn1)C(=O)c1cc(COc2ccc(F)c(F)c2)on1,-,-,73,0,0,-,esBAF Ring1 qPCR=0;Fgf4 repress=0;Bmi1 derepress=0;A549 tox SP=0;HepG2 tox SP=0;HEK293 tox SP=0
CCN(CC(=O)NC(C)C)C(=O)c1ccc(S(=O)(=O)N(C)c2ccccc2OC)cc1,0,0,0,0,-,0,
COc1ccc(C)cc1-n1nnnc1SCC1CCCO1 (stereo unspecified),0,-,-,0,-,-,
O=C(/C=N/NC(=O)c1ccc(Cl)cc1Cl)c1ccccc1,0,0,59,0,49,0,esBAF Ring1 qPCR=0;Fgf4 repress=0;Bmi1 derepress=0;A549 tox SP=0;HepG2 tox SP=0;HEK293 tox SP=0
CC(C)(C)c1ccc(C(=O)Nc2ccc(CN3CCS(=O)(=O)CC3)cc2)cc1,-,0,0,0,0,0,
CCNc1nc(NC(C)(C)C)nc(Oc2ccc(=O)n(-c3ccccc3)n2)n1,0,-,0,0,0,0,
Fc1ccc(OCc2nnc(-c3ccccc3Br)o2)c(Cl)c1,?,0,67.1,0,0,0,
COCCCNC(=O)c1cn(-c2cccc(OC)c2)c(=O)c2ccccc12,-,0,0,0,0,0,
